Assay outcomes: PubChem BioAssay, National Center for Advancing Translational Sciences (NCATS)
An excerpt weighted towards active compounds, which were near 6% of everything screened.
PLK1 PBD inh – blocks phosphopeptide binding to human PLK1 polo-box domain; 360,000 tested, 2.8% active; Plk1 PBD binding of FITC phosphopeptide, fluorescence polarization; Potency, µM, actives largely listed as inhibitors; note: series mostly up to about 57 µM; nearly all actives have a fitted effect of over 65% in size
Tau fluor counter – counter-screen for tau fibril formation inhibitors; tau K18 P301L Alexa594 fluorescence, heparin fibrillization; Potency, µM (series often up to 57.7 µM); 280,000 tested, 0.93% active; AID 1463; note: nearly all actives have a fitted effect of over 55% in size
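Human tau K18 P301L (15 uM unlabeled, 0.24 uM Alexa 594-labeled) in 100 mM sodium acetate pH 7 with 20 uM heparin, 6 hr at 37 C. ThT 30 uM added, 1 hr ambient; Alexa 594 FP and total fluorescence read at 555/632 nm.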
Sfp inh – inhibitors of Bacillus subtilis Sfp phosphopantetheinyl transferase | Q9F4F7 | Potency, µM, hits mostly inhibitors | 310,000 tested, 3.5% active | Biochemical Sfp PPTase activity, qHTS | AID 1490;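 note: the enzyme is Sfp with the accession as filed and its product quenches rhodamine fluorescence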
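Compounds were incubated with enzyme (final 15 nM) for 15 min at room temperature before substrate addition started the reaction. Fluorescence at 525 nm excitation, 598 nm emission was recorded immediately and after 30 minutes.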
VDR inhibitor – vitamin D3 receptor (human) inhibition | VDR-SRC2-3 peptide fluorescence polarization, 2 h | Potency, µM, actives largely listed as inhibitors | 400,000 tested, 0.93% active
Target sequence (P11473 whole entry, looked up): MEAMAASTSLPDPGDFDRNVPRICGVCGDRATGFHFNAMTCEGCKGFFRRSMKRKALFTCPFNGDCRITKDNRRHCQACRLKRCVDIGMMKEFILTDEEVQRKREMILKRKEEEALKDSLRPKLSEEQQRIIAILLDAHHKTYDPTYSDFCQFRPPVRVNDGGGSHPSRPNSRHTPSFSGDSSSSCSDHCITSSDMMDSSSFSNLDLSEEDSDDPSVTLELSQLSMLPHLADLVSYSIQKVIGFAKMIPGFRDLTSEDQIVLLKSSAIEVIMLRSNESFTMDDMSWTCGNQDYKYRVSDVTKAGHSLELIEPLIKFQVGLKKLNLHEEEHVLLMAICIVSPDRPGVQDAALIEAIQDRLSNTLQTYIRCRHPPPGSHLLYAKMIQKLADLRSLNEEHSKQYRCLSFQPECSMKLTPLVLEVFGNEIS
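Inhibition of the VDR/SRC2-3 peptide interaction is quantified by fluorescence polarization. Compounds (23 nl, pintool) incubate with the reagents for 2 hours at ambient room temperature.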
Tau ThT inhib – inhibitors of human tau fibril formation, thioflavin T binding; 270,000 tested, 2.1% active; P10636; recombinant tau K18 P301L (four-repeat tau fragment), heparin-induced fibrillization, ThT fluorescence; Potency, µM (series often up to 57.4 µM), hits mostly inhibitors; AID 1460; note: nearly all actives have a fitted effect of over 55% in size
Target sequence (P10636 561-689 P618L limits assumed): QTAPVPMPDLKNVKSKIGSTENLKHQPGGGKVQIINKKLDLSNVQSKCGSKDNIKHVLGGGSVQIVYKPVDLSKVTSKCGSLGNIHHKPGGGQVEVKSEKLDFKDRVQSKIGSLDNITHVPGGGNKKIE
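Tau K18 P301L fragment (15 uM unlabeled plus 0.24 uM Alexa 594-labeled) in 100 mM sodium acetate pH 7 with compound, fibrillization induced by 20 uM heparin for 6 hr at 37 C. Thioflavin T (30 uM) added, fluorescence read after 1 hr (ex 450, em 510 nm).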
Tau FP inhib – blocks human tau fibril formation measured by polarization. P10636. K18 P301L tau heparin fibrillization, Alexa594 FP, 6 h. Potency, µM (titrated, usually from 57.7 µM), actives largely listed as inhibitors. 280,000 tested, 0.39% active; note: nearly all actives have a fitted effect of over 55% in size
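Recombinant K18 P301L […], labeled with Alexa 594 at 0.24 uM over 15 uM unlabeled; heparin inducer 20 uM final; 37 C, 6 hr; FP endpoint.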
A number is an active result; [ ] = remark or other dose. Calls come from the whole dose curve; as a rule, active = well fitted curve in the direction sought with a large enough effect; inconclusive = small, poorly fitted or top-dose-only effect, or another doubt; inactive = no such curve, though single readings can be large; an effect the other way counts as inactive or inconclusive.

How did COCCn1c(=NC(=O)CCS(=O)(=O)c2ccccc2)sc2cc(C(=O)OC)ccc21 do in these assays?
PLK1 PBD inh: inactive; Sfp inh: inactive; VDR inhibitor: inactive

How did Cc1csc(NC(=O)CSc2nsc(SCC(=O)Nc3nc(C)cs3)c2C#N)n1 do in these assays?
PLK1 PBD inh: inactive; Tau fluor counter: 10µM[quencher]; Sfp inh: inactive; VDR inhibitor: inactive; Tau ThT inhib: 3.98µM; Tau FP inhib: inactive

What do the screens show for `Cc1cc(C)n(-c2nc3cc(Cl)c(Cl)cc3nc2Nc2c(C)cccc2C)n1`?
Tau fluor counter: inactive; VDR inhibitor: inactive; Tau ThT inhib: inactive; Tau FP inhib: inactive

How did CCCC(=O)Nc1nc(-c2ccc(Cl)s2)cs1 do in these assays?
PLK1 PBD inh: inactive; Tau fluor counter: inactive; Sfp inh: inactive; VDR inhibitor: inactive; Tau ThT inhib: inactive; Tau FP inhib: inactive

What do the screens show for `COc1ccc(OC)c(CCNC(=O)Cn2sc3nc(C)cc(C)c3c2=O)c1`?
Tau fluor counter: inactive; Sfp inh: 1.4µM; Tau ThT inhib: 11µM; Tau FP inhib: inconclusive

What do the screens show for `O=Nc1nc2ncccn2c1-c1ccccc1`?
PLK1 PBD inh: 7.5µM; VDR inhibitor: inconclusive

What do the screens show for `Cc1[nH]c(C)c(S(=O)(=O)NCCc2ccc(S(N)(=O)=O)cc2)c1C(=O)N1CCCC1`?
PLK1 PBD inh: 27µM; Sfp inh: inactive; VDR inhibitor: inactive

Results for COc1ccc(C(c2c[nH]c3ccccc23)c2c[nH]c3ccccc23)cc1O ?
Tau fluor counter: 14µM[quencher]; Sfp inh: inactive; Tau ThT inhib: inconclusive; Tau FP inhib: inconclusive

How did COc1ccc(CNC(=O)CC2C[C@H](C(=O)N3CCOCC3)[C@@]3(CCC4CCCC4)c4[nH]c5ccccc5c4CCN3C2=O)cc1OC (stereo partly drawn) do in these assays?
PLK1 PBD inh: inactive; VDR inhibitor: inactive

Results for CSc1ccc(/C=C/C(=O)c2ccc(NC(=O)C(C)C)cc2)cc1 ?
PLK1 PBD inh: inactive; Tau fluor counter: inactive; Sfp inh: inactive; VDR inhibitor: inactive; Tau ThT inhib: inconclusive; Tau FP inhib: inactive

What do the screens show for `CC1CCc2c(sc3ncnc(SCC(=O)c4ccccc4)c23)C1` (stereo not drawn)?
PLK1 PBD inh: 13µM; Tau fluor counter: inactive; Sfp inh: inactive; VDR inhibitor: inactive; Tau ThT inhib: inactive; Tau FP inhib: inactive

Results for Cc1ccc(NC(=O)CSCC(=O)Nc2ncc3c(n2)CC(c2ccco2)CC3=O)cc1 (stereo not drawn) ?
PLK1 PBD inh: inactive; Tau fluor counter: inactive; Sfp inh: 14µM; VDR inhibitor: inactive; Tau ThT inhib: inconclusive; Tau FP inhib: inactive

Results for C[C@@H]1CN([C@@H](C)CO)S(=O)(=O)c2ccc(Br)cc2O[C@H]1CN(C)C(=O)Nc1ccc2c(c1)OCO2 ?
PLK1 PBD inh: inactive

Results for O=C(NCCc1csc(-c2ccccc2)n1)c1ccc(Br)o1 ?
PLK1 PBD inh: inactive; Tau fluor counter: inactive; Sfp inh: inactive; VDR inhibitor: inactive; Tau ThT inhib: inconclusive; Tau FP inhib: inactive

What do the screens show for `S=c1[nH]c(-c2ccccc2)cn1/N=C/c1cccnc1`?
PLK1 PBD inh: inactive; Tau fluor counter: inactive; Sfp inh: 45µM; VDR inhibitor: inactive; Tau FP inhib: inactive

What do the screens show for `C=CCNC(=O)CCCOc1cc(C)ccc1C`?
PLK1 PBD inh: 27µM; Tau fluor counter: inactive; Sfp inh: inactive; VDR inhibitor: inactive; Tau ThT inhib: inactive; Tau FP inhib: inactive

Results for C=CCN1C(=O)/C(=C2/Sc3ccccc3N2CC)SC1=S ?
PLK1 PBD inh: inactive; Sfp inh: inactive; VDR inhibitor: inactive

How did Cc1cc(C)c2c(=O)c3c(oc2c1)C(=O)N(CCCOC(C)C)C3c1ccccc1F (stereo not drawn) do in these assays?
Tau fluor counter: inactive; VDR inhibitor: inactive; Tau ThT inhib: inactive; Tau FP inhib: inactive

What do the screens show for `CCOC(=O)c1c(N)sc(C(=O)OCCOC)c1C`?
PLK1 PBD inh: 9.5µM; Tau fluor counter: inactive; Sfp inh: 25µM; VDR inhibitor: 79µM; Tau ThT inhib: inactive; Tau FP inhib: inactive

How did Cc1ccc(CNC(=O)COc2ccc(C)nc2[N+](=O)[O-])cc1 do in these assays?
PLK1 PBD inh: inactive; Tau fluor counter: inactive; Sfp inh: inactive; VDR inhibitor: inactive; Tau ThT inhib: inactive; Tau FP inhib: inactive

What do the screens show for `Cc1cc(C)c(Cn2c3ccccc3c3cnn(CC(=O)NCCCc4ccccc4)c(=O)c32)c(C)c1`?
Tau fluor counter: inactive; VDR inhibitor: inactive; Tau ThT inhib: inactive; Tau FP inhib: inactive

What do the screens show for `COC(=O)Nc1ccc(S(=O)(=O)N(CCO)CC(F)(F)C(F)F)cc1`?
PLK1 PBD inh: inactive; Tau fluor counter: inactive; Sfp inh: inactive; VDR inhibitor: inactive; Tau ThT inhib: inactive; Tau FP inhib: inactive

Results for CCCCNC(=O)C1CCC(Cn2c(=O)c3sccc3n(CC(=O)Nc3ccccc3)c2=O)CC1 (stereo not drawn) ?
Tau fluor counter: inactive; VDR inhibitor: inactive; Tau ThT inhib: inactive; Tau FP inhib: inactive

Results for Cc1ccc(N=c2c([N+](=O)[O-])nn(-c3ccc(Cl)cc3)n2O)cc1C ?
PLK1 PBD inh: inactive; Tau fluor counter: inconclusive; Sfp inh: inconclusive; VDR inhibitor: inactive; Tau ThT inhib: 13µM; Tau FP inhib: inactive

What do the screens show for `Cn1c(O)c(N=NC(=O)c2ccccc2O)c2ccccc21`?
PLK1 PBD inh: 3.4µM; Tau fluor counter: inactive; Sfp inh: inconclusive; VDR inhibitor: inconclusive; Tau ThT inhib: 13µM; Tau FP inhib: inactive

How did COc1ccccc1Nc1ccc(C(=O)NCc2cccs2)cn1 do in these assays?
PLK1 PBD inh: inactive; Tau fluor counter: inactive; Sfp inh: inactive; VDR inhibitor: inactive; Tau ThT inhib: inactive; Tau FP inhib: inactive[2.34 µM]

How did CC(=O)c1cc(O)c2ccccc2c1O do in these assays?
PLK1 PBD inh: 5.3µM; Tau fluor counter: inconclusive; Sfp inh: 45µM; VDR inhibitor: 32µM; Tau ThT inhib: 28µM; Tau FP inhib: inconclusive

Results for Nc1c(C(=O)c2ccc(Cl)cc2)oc2ccccc12 ?
PLK1 PBD inh: inactive; Tau fluor counter: inactive; Sfp inh: inactive; VDR inhibitor: inactive; Tau ThT inhib: inactive; Tau FP inhib: inactive

What do the screens show for `Cc1ccc(C(=O)ONC(=O)c2ccc(Cl)cc2)cc1[N+](=O)[O-]`?
PLK1 PBD inh: inactive; Sfp inh: inactive; VDR inhibitor: inactive

What do the screens show for `Cc1nc2sc(C(c3ccco3)N3CCC(C)CC3)c(O)n2n1` (stereo not drawn)?
PLK1 PBD inh: inactive; Tau fluor counter: inactive; Sfp inh: 16µM; VDR inhibitor: inactive; Tau ThT inhib: inactive; Tau FP inhib: inactive

Results for C=CCc1cccc(/C=N/NC(=O)CN2CCN(Cc3ccccc3)CC2)c1O ?
Sfp inh: inactive; VDR inhibitor: inactive
